Measured values reported in PubChem BioAssay AID1159580 (chemical genetic matrix, 2015).
Values joined by “and” are separate entries in the source; they are usually repeats but may differ in a detail not shown here. Identical values can stand only once. The whole screen tested about 5,500 compounds, of which about 2,000 (36%) were called active. Inconclusive results (about 18%) are left out. No stated cut-off is given here; in the data, active means normalized growth mostly below about 0.91 (no sharp cut-off); inconclusive means no clear call, values can overlap the other calls; inactive means mostly above about 0.92. The list shows a part of the results.

Assay: chemical genetic growth profiling, strain panel (AID 1159580);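 further: tested at 20 µM; growth read once vehicle control cultures reached saturation at 30 °C; 1 = growth at the plate median or of vehicle wells; lower values mean less growth of the strain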
Conditions: growth OD

Measured: normalized growth

CC/C(=C(\c1ccccc1)c1ccc(OCCN(C)C)cc1)c1ccccc1
active: S. cerevisiae deletion strains, locus YKL009W, strain mrt4, active compounds read low 0.79 | S. cerevisiae deletion strains, locus YKL160W, strain elf1, active compounds read low 0.13 | S. cerevisiae deletion strains, locus YKL190W, strain CNB1, active compounds read low 0.045 | S. cerevisiae deletion strains, locus YKR001C, strain vps1, active compounds read low 0.064 | S. cerevisiae deletion strains, locus YKR026C, strain gcn3, active compounds read low 0.184 | S. cerevisiae deletion strains, locus YKR091W, strain srl3, active compounds read low 0.0995 | S. cerevisiae deletion strains, locus YLL001W, strain dnm1, active compounds read low 0.0862 | S. cerevisiae deletion strains, locus YLL026W, active compounds read low 0.0741 | S. cerevisiae deletion strains, locus YLL041C, strain sdh2, active compounds read low 0.115 | S. cerevisiae deletion strains, locus YLR027C, strain aat2, active compounds read low 0.0818 | S. cerevisiae deletion strains, locus YLR039C, strain RIC1, active compounds read low 0.0749 | S. cerevisiae deletion strains, locus YLR058C, strain SHM2, active compounds read low 0.0464 | S. cerevisiae deletion strains, locus YLR102C, strain apc9, active compounds read low 0.0601 | S. cerevisiae deletion strains, locus YLR113W, strain HOG1, active compounds read low 0.822 | S. cerevisiae deletion strains, locus YLR221C, strain rsa3, active compounds read low 0.121 | S. cerevisiae deletion strains, locus YLR258W, strain gsy2, active compounds read low 0.0791 | S. cerevisiae deletion strains, locus YLR262C, strain YPT6 (second series), active compounds read low 0.182 | S. cerevisiae deletion strains, locus YLR262C, strain YPT6, active compounds read low 0.0867 | S. cerevisiae deletion strains, locus YLR268W, strain sec22, active compounds read low 0.0695 | S. cerevisiae deletion strains, locus YLR320W, strain mms22, active compounds read low 0.171 | S. cerevisiae deletion strains, locus YLR330W, strain CHS5, active compounds read low 0.0509 | S. cerevisiae deletion strains, locus YLR342W, strain FKS1 (second series), active compounds read low 0.0626 | S. cerevisiae deletion strains, locus YLR342W, strain FKS1, active compounds read low 0.0912 | S. cerevisiae deletion strains, locus YLR357W, strain rsc2, active compounds read low 0.181 | S. cerevisiae deletion strains, locus YLR370C, strain arc18, active compounds read low 0.0663 | S. cerevisiae deletion strains, locus YLR371W, strain rom2, active compounds read low 0.0629 | S. cerevisiae deletion strains, locus YLR384C, strain iki3, active compounds read low 0.223 | S. cerevisiae deletion strains, locus YLR418C, strain cdc73, active compounds read low 0.105 | S. cerevisiae deletion strains, locus YML016C, strain PPZ1, active compounds read low 0.0451 | S. cerevisiae deletion strains, locus YML032C, strain rad52, active compounds read low 0.0687 | S. cerevisiae deletion strains, locus YML120C, strain ndi1, active compounds read low 0.114 | S. cerevisiae deletion strains, locus YML124C, strain tub3, active compounds read low 0.0591 | S. cerevisiae deletion strains, locus YMR058W, strain fet3, active compounds read low 0.0718 | S. cerevisiae deletion strains, locus YMR078C, strain ctf18, active compounds read low 0.0689 | S. cerevisiae deletion strains, locus YMR125W, strain sto1, active compounds read low 0.131 | S. cerevisiae deletion strains, locus YMR129W, active compounds read low 0.0877 | S. cerevisiae deletion strains, locus YMR205C, strain PFK2, active compounds read low 0.172 | S. cerevisiae deletion strains, locus YMR223W, strain ubp8, active compounds read low 0.0676 | S. cerevisiae deletion strains, locus YMR231W, strain pep5, active compounds read low 0.0689 | S. cerevisiae deletion strains, locus YMR263W, strain SAP30, active compounds read low 0.0557 | S. cerevisiae deletion strains, locus YMR307W, strain GAS1, active compounds read low 0.103 and 0.123 | S. cerevisiae deletion strains, locus YNL067W, strain RPL9B, active compounds read low 0.0484 | S. cerevisiae deletion strains, locus YNL071W, strain lat1, active compounds read low 0.165 | S. cerevisiae deletion strains, locus YNL128W, strain TEP1, active compounds read low 0.0645 | S. cerevisiae deletion strains, locus YNL153C, strain GIM3, active compounds read low 0.0543 | S. cerevisiae deletion strains, locus YNL197C, strain WHI3, active compounds read low 0.704 | S. cerevisiae deletion strains, locus YNL209W, strain ssb2, active compounds read low 0.1 | S. cerevisiae deletion strains, locus YNL224C, strain SQS1, active compounds read low 0.206 | S. cerevisiae deletion strains, locus YNL233W, strain BNI4, active compounds read low 0.0506 | S. cerevisiae deletion strains, locus YNL248C, strain rpa49, active compounds read low 0.555 | S. cerevisiae deletion strains, locus YNL298W, strain CLA4, active compounds read low 0.744 | S. cerevisiae deletion strains, locus YNL307C, strain MCK1, active compounds read low 0.0675 | S. cerevisiae deletion strains, locus YNL322C, strain KRE1, active compounds read low 0.0467 and 0.567 | S. cerevisiae deletion strains, locus YNR049C, strain mso1, active compounds read low 0.0842 | S. cerevisiae deletion strains, locus YNR052C, strain pop2, active compounds read low 0.0611 | S. cerevisiae deletion strains, locus YOL006C, strain TOP1, active compounds read low 0.0917 | S. cerevisiae deletion strains, locus YOL012C, strain htz1 0.187 | S. cerevisiae deletion strains, locus YOL147C, strain pex11, active compounds read low 0.0578 | S. cerevisiae deletion strains, locus YOR001W, strain rrp6, active compounds read low 0.431 | S. cerevisiae deletion strains, locus YOR061W, strain CKA2, active compounds read low 0.0446 | S. cerevisiae deletion strains, locus YOR069W, strain VPS5, active compounds read low 0.0459 | S. cerevisiae deletion strains, locus YOR070C, strain gyp1, active compounds read low 0.0646 | S. cerevisiae deletion strains, locus YOR080W, strain dia2, active compounds read low 0.408 | S. cerevisiae deletion strains, locus YOR083W, strain WHI5 (second series), active compounds read low 0.185 | S. cerevisiae deletion strains, locus YOR083W, strain WHI5, active compounds read low 0.0831 | S. cerevisiae deletion strains, locus YOR106W, strain vam3, active compounds read low 0.0773 | S. cerevisiae deletion strains, locus YOR136W, strain idh2, active compounds read low 0.0725 | S. cerevisiae deletion strains, locus YOR144C, strain elg1, active compounds read low 0.0595 | S. cerevisiae deletion strains, locus YOR184W, strain ser1, active compounds read low 0.0775 | S. cerevisiae deletion strains, locus YOR265W, strain rbl2, active compounds read low 0.0798 | S. cerevisiae deletion strains, locus YOR270C, strain vph1, active compounds read low 0.136 | S. cerevisiae deletion strains, locus YOR290C, strain snf2, active compounds read low 0.125 | S. cerevisiae deletion strains, locus YOR316C, strain cot1, active compounds read low 0.0588 | S. cerevisiae deletion strains, locus YPL051W, strain arl3, active compounds read low 0.136 | S. cerevisiae deletion strains, locus YPL055C, strain LGE1, active compounds read low 0.0697 | S. cerevisiae deletion strains, locus YPL078C, strain atp4, active compounds read low 0.288 | S. cerevisiae deletion strains, locus YPL106C, strain sse1, active compounds read low 0.114 | S. cerevisiae deletion strains, locus YPL240C, strain hsp82, active compounds read low 0.106 | S. cerevisiae deletion strains, locus YPL241C, strain CIN2, active compounds read low 0.0469 | S. cerevisiae deletion strains, locus YPL256C, strain CLN2, active compounds read low 0.815 | S. cerevisiae deletion strains, locus YPR119W, strain clb2, active compounds read low 0.0696 | S. cerevisiae deletion strains, locus YPR163C, strain tif3, active compounds read low 0.0696 | S. cerevisiae deletion strains, locus YPR167C, strain met16, active compounds read low 0.0609 | S. cerevisiae deletion strains, strain wtn01, active compounds read low 0.0608 | S. cerevisiae strains, strain wild type, active compounds read low 0.0464
inactive: S. cerevisiae deletion strains, locus YKL068W, active compounds read low 1 | S. cerevisiae deletion strains, locus YKL085W, strain MDH1 (second series), active compounds read low 0.952 | S. cerevisiae deletion strains, locus YKL085W, strain MDH1, active compounds read low 0.952 | S. cerevisiae deletion strains, locus YNL175C, strain NOP13, active compounds read low 0.968 | S. cerevisiae deletion strains, locus YNL183C, strain NPR1, active compounds read low 0.901 | S. cerevisiae deletion strains, locus YNL250W, strain rad50, active compounds read low 0.999 | S. cerevisiae deletion strains, locus YNL271C, strain bni1, active compounds read low 0.953 | S. cerevisiae deletion strains, locus YNL322C, strain KRE1 (second series), active compounds read low 1.07 | S. cerevisiae deletion strains, locus YOR231W, strain MKK1, active compounds read low 0.894 | S. cerevisiae deletion strains, locus YPR141C, strain kar3, active compounds read low 1.04
